Source: PubChem BioAssay AID1851 (National Center for Advancing Translational Sciences (NCATS), 2009)
Among all 16,000 compounds or so, about 5,100 (32%) were called active. Another 25% or so got no clear call; they are omitted. Calls follow the shape of the dose curve; as a rule, active = well fitted curve in the direction sought with a large enough effect; inconclusive = small, poorly fitted or top-dose-only effect, or effect the other way; inactive = no such curve, though single readings can be large or run the other way. The list shows a part of the results.

These compounds were tested against Cytochrome P450 3A4 (Homo sapiens) (UniProt P08684) (assay: Cytochrome panel assay with activity outcomes). Conditions: recombinant CYP, pro-luciferin dealkylation, luminescence, p450-cyp3a4; series mostly up to 57.1 µM; activity, negative = inhibition: at the top concentration.
Chain of Cytochrome P450 3A4 (Homo sapiens) (P08684 whole entry, looked up): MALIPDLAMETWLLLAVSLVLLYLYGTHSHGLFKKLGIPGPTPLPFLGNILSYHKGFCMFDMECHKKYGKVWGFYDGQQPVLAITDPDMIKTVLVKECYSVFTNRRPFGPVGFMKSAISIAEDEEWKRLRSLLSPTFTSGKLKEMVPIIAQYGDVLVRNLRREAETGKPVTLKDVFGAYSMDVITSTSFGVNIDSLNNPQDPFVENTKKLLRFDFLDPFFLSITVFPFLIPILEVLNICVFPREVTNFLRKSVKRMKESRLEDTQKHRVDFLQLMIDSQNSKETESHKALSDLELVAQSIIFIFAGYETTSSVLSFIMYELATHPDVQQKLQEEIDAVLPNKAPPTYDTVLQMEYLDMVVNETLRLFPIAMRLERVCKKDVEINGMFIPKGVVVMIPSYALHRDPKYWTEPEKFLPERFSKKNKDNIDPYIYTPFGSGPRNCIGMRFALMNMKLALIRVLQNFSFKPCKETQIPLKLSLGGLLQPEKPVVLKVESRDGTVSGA
% is scaled to controls: 0 for no effect and ±100 for the full control effect.

AC50, active:
CN(C)Cc1ccccc1-c1nc(NC2CC2)c2ccccc2n1 15.8 µM
COc1ccc(COC(=O)N/N=C(\C)CC(=O)Nc2c(C)cc(C)cc2C)cc1 1.78 µM
Cn1cccc1C(=O)N1CCC[C@@]2(CCN(c3ccncc3)C2)C1 1 µM
Cn1c(=O)cc(OCC(=O)NCc2cccnc2)c2ccccc21 12.6 µM
Cc1cccc(N(CC(=O)NC2CCCC2)C(=O)c2cc3cc4cccc(C)c4nc3s2)c1C 4.47 µM
CCC/C=C(\CCC)C(NS(=O)(=O)CC12CCC(CC1=O)C2(C)C)c1ccc(C(=O)OC)cc1 (stereo not drawn) 3.98 µM
Cc1ccc(Cn2nnc3c(=O)[nH]c(C4CCN(C(=O)Cc5cccs5)CC4)nc32)cc1 4.47 µM
Cc1cc(NC(=O)Nc2ccc(N(C)C)cc2)c2cc(F)cc(F)c2n1 6.31 µM
CCCCN(CC)S(=O)(=O)N1CCC(C(=O)NCCCN2CCOCC2)CC1 11.2 µM
COC(=O)[C@@]1(Cc2ccc(OC)cc2)[C@@H]2[C@@H](CC(=O)[C@H]2CC(=O)C(=O)N(C)C)CN1C(=O)c1ccccc1 1 µM
OC(Cc1nc2ccccc2[nH]1)c1ccccc1Cl (stereo not drawn) 10 µM
CCCCOC(=O)C1=C(C)Nc2ncnn2C1c1cc(OC)ccc1OC (stereo not drawn) 7.08 µM
O=C1CCCN1CC(CN1CCOCC1)Sc1nnnn1-c1ccccc1 (stereo not drawn) 15.8 µM
COc1ccc2[nH]cc(CCNc3ccnc(-c4ccccc4C(F)(F)F)n3)c2c1 2 µM
Fc1cc2nc(-c3ccncc3)[nH]c2cc1F 1.41 µM
CC#CCOC(=O)c1c(C)nc2sc3c(c2c1N)CC[C@@H](O)C3 3.16 µM
Cc1cccc(CNc2cc(-c3ccccc3CN(C)C)ncn2)c1 15.8 µM
O=C(Nc1ccccc1N1CCN(C(=O)c2ccccc2)CC1)c1cc(Br)ccc1Cl 3.55 µM
c1cncc(CNc2ncnc3ccc(-c4ccoc4)cc23)c1 1.58 µM
C[C@H]1CC[C@H]2C(=O)N[C@H](Cc3ccccc3)C(=O)N2[C@@H]1c1ccccc1 2.51 µM

AC50, inactive:
O=C(c1ccco1)N1CCN(c2cc(=O)n(C3CCCCC3)c(=O)[nH]2)CC1

activity, negative = inhibition, inactive:
Cc1cc(=O)oc(C)c1C(=O)Nc1ccc(Cl)cn1 -3.08% [at 2.29 µM]
CC(C)c1cc(CN(C)C)c(O)c(C(C)(C)C)c1 -5.68% [at 11.4 µM]
Cc1n[nH]c(C)c1S(=O)(=O)N1CCOCC1 -6.35%
COc1cccc(C(=O)Nc2nc3c(s2)CN(C)CC3)c1 12.5%
Cc1cc(=O)oc(C)c1C(=O)NCCCN1CCN(c2ccc(F)cc2)CC1 -12.9%
CCC/C=C(\CCC)C(NS(=O)(=O)c1ccc(-c2ccccc2)cc1)c1ccc(C(=O)OC)cc1 (stereo not drawn) 6.7%
COc1ccc(NC(=O)N2CCC3(CC2)CCN(S(C)(=O)=O)CC3)cc1 -21.9%
CCN(CCO)Cc1csc2cccc(Br)c12 -1.38%
CN(C)c1ncc2nc(-c3ccc(F)cc3)c(=O)n(CCc3ccccc3)c2n1 -2.76%
CC(=O)OC[C@@H]1O[C@@H](O/N=C2/C[C@@H](O)[C@@H](O)[C@@H]3[C@H]4C(=O)N(c5ccc(F)cc5F)C(=O)[C@@H]4CC[C@@H]23)[C@H](OC(C)=O)[C@H](OC(C)=O)[C@@H]1OC(C)=O -27.1% [at 11.4 µM]
Cc1nnc(S(=O)(=O)c2ccc(N=Nc3c(N)nc(N)nc3N)cc2)s1 4.76% [at 11.4 µM]
CC(C)[C@H](NC(=O)OC(C)(C)C)[C@@H](O)CC(=O)OC(C)(C)C -23.3% [at 11.4 µM]
Oc1ccccc1C(Sc1nc2ccccc2s1)Sc1nc2ccccc2s1 -6.59% [at 11.4 µM]
Cc1ccc(C)c(/C(=N\N=C(N)N)C2CC2)c1 -27% [at 11.4 µM]
O=c1c2ccccc2c(-c2ccccc2)nn1-c1ccc(Cl)c(Cl)c1 -18.1%
Cc1ccc2cc(C(=O)O)c(C)nc2c1 10.8%
O=C(N[C@@H](c1ccccc1)[C@@H]1C[C@H]1C(=O)O)OCc1ccccc1 -15.8%
COC(=O)C/C=C1\c2ccccc2[C@H](OC)[C@H]1C -2.89% [at 11.4 µM]
CCCCn1nc2cc(C(=O)NCC3CC3)ccc2c1OCC -28%
CN(C(=O)c1c(O)c2ccccc2n(C)c1=O)c1ccccc1 -26.7%
COc1ccc(-n2c(=O)cnc3cnc(N4CCOCC4)nc32)cc1 -13.4%
C[n+]1ccc(/C=C/c2ccc(Br)cc2)cc1 -7.44%
Cn1c(=S)c2[nH]c(SCCN3C(=O)c4ccccc4C3=O)nc2n(C)c1=O -20.9% [at 11.4 µM]
O=C(Nc1ccnc(-c2cccnc2)n1)c1ccccc1Cl 3.82% [at 2.29 µM]
O=C(O)c1ccc(C(=O)c2ccccc2C(=O)O)cc1C(=O)O -0.636% [at 11.4 µM]
OC[C@@H]1O[C@@H](O)[C@H](N=Cc2ccc3c(c2)OCO3)[C@@H](O)[C@@H]1O -4.87% [at 11.4 µM]
CN(C)CC(CN(C)C)c1ccccn1 -2.93% [at 11.4 µM]
